Assay outcomes: PubChem, National Center for Advancing Translational Sciences (NCATS)
Hits are enriched below; roughly 2.2% of the tested compounds scored in any of these assays.
Abeta yeast res – A-beta toxicity reversal in yeast; 410,000 tested, 0.063% active; Potency, µM (series often up to 46.1 µM), most hits filed as activators; yeast expressing A-beta42, growth rescue, OD600, 48 h; response scale: 0% DMSO, 100% iron-clioquinol control; AID 1347071; further: nearly all actives have a fitted effect of over 55% in size
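Yeast growth medium received pinned compounds, then yeast cells expressing toxic A-beta were added; plates incubated at 30 C for 48 hr. Growth read as absorbance at 600 nm, normalized to DMSO and equimolar FeCl3 plus clioquinol controls.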
aSyn rescue – alpha-synuclein toxicity inhibition in yeast; Yeast expressing alpha-synuclein, growth rescue, BacTiter-Glo, 24 h; Potency, µM (doses to about 46.1 µM), inactives show at the top dose growth rescue (activation), actives largely listed as activators; 370,000 tested, 0.14% active; AID 652106; further: % of control where 0% means no effect; nearly all actives have a fitted effect of over 65% in size
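Readout is rescue of growth in alpha-synuclein-expressing yeast, so inhibitors of toxicity appear as activators. Growth after 24 hr at 30 deg C in galactose medium is quantified by luminescence.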
FUS yeast rescue – FUS proteinopathy suppression in yeast; S. cerevisiae FUS-expressing, growth rescue, OD600, 24 h; Potency, µM (top dose mostly 76.6 µM), actives largely listed as activators; 390,000 tested, 0.24% active;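 further: plate controls were DMSO vehicle for no effect and reference control for full effect; nearly all actives have a fitted effect of over 55% in size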
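Toxicity suppression screen in FUS-yeast. Cells induced with 2% galactose, starting OD 0.005, treated 24hr at 30C with compounds at multiple final concentrations; growth by OD600.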
Mito fusion yeast – inhibitors of mitochondrial division or activators of mitochondrial fusion; S. cerevisiae fusion-defective mutant growth rescue, CellTiterGlo 48 h; 320,000 tested, 0.23% active; Potency, µM (top dose mostly 46.1 µM), without a hit: top-dose growth rescue (activation), actives largely listed as activators; AID 485298; further: % of control where 0% means no effect; nearly all actives have a fitted effect of over 45% in size
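Compounds are tested for their ability to restore growth of mitochondrial fusion-defective yeast strains at non-permissive 37C in YPEG medium over 48 hours. Viability is quantified by luciferase luminescence.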
TDP43 rescue – inhibitors of TDP-43 toxicity in yeast; TDP-43 expressing yeast growth rescue, BacTiter-Glo, 24 h; Potency, µM (doses to about 46.1 µM), for inactives: top-dose growth rescue (activation), most hits filed as activators; 410,000 tested, 1.8% active; AID 652104; further: % of control where 0% means no effect; nearly all actives have a fitted effect of over 50% in size
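Cell-based yeast growth screen: TDP-43 expression induced in galactose, inoculum OD600=0.02 after raffinose pregrowth to mid-log. Read-out BacTiter-Glo luminescence at 24 hr, 30 deg C; inhibition of toxicity seen as signal increase.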
Active calls of the source: *; i = inactive; ? = inconclusive; / = no result shown. The call rests on the fitted dose curve; in most records, active means well fitted curve in the direction sought with a large enough effect; inconclusive means small, poorly fitted or top-dose-only effect, or another doubt; inactive means no such curve, though single readings can be large; an effect the other way counts as inactive or inconclusive. Potency means the concentration at half of the fitted maximal effect.

SMILES	Abeta yeast res	aSyn rescue	FUS yeast rescue	Mito fusion yeast	TDP43 rescue
COC(=O)[C@]12C[C@H](CC(=O)N3CCN(C(=O)C4CC4)CC3)C(=O)N(Cc3cccc4ccccc34)C1=C[C@H](C(C)(C)C)O[C@@H]2C	/	/	i	/	/
COc1cc(-c2nnc(SCC(=O)N3C(C)CCCC3C)o2)cc(OC)c1OC (stereo not given)	/	/	i	/	/
C=CCNc1nc(Cl)nc(NC2CCCCC2)n1	i	-16.9%	i	-1.3%	15.8µM*
COC(=O)[C@]12C[C@H](CC(=O)N3CCSCC3)C(=O)N(Cc3ccc4c(c3)OCO4)C1=C[C@H](C(C)C)O[C@@H]2C1CC1	/	/	i	/	/
COc1ccc(-c2nc(SCc3ccccc3)n(S(C)(=O)=O)n2)cc1	i	/	i	1.2%	2.82µM*
CCOc1ccc2ncc(C(=O)c3ccc(OC)cc3)c(N3CCN(CC)CC3)c2c1	i	0.2%	i	14.2%	12.9%
O=C(COC(=O)Cc1c(Cl)cccc1Cl)NC1CCCC1	i	11.7%	i	/	20µM*
CC(=O)Nc1ccc(NC(=O)c2nc(SCc3ccccc3F)ncc2Cl)cc1	/	31.6µM*	/	/	/
CN(Cc1ccccc1Cl)C(=O)CN1C(=O)C2(OCCCO2)c2ccccc21	/	/	i	/	/
COc1ccc(C(=O)NNC(=O)c2ccc(C(C)(C)C)cc2)cc1	i	4.8%	i	-2.0%	-8.4%
O=C(Nc1ccc(S(=O)(=O)N2CCCC2)cc1)C1CC(=O)N(CCc2ccccc2)C1 (stereo not given)	i	7.6%	i	/	14.8%
N#Cc1cnc(SCCc2ccccc2)nc1N	i	0.8%	i	5.5%	12.6µM*
COC(=O)c1c(/N=C/N(C)C)sc2c1CCN(c1ncc(C(F)(F)F)cc1Cl)C2	i	0.0%	?	10µM*	?
O=C(Nc1ccc(Cl)c(C(F)(F)F)c1)C1Cc2c(-c3ccccc3)ccnc2O1 (stereo not given)	i	?	i	/	31.6µM*
Cn1c(=O)c(-c2ccccc2)c(O)c2ccccc21	i	6.4%	i	-2.3%	20µM*
COc1ccc2c(c1)OC[C@H]1[C@H]2N2C(=O)c3ccccc3NC(=O)[C@@]2(C)[C@H]1c1ccccc1	i	8.4%	i	/	28.2µM*
CCCCCCOc1ccc(NC(=O)CC2C(=O)N(CC)C(=S)N2Cc2ccco2)cc1 (stereo not given)	i	14.1µM*	/	-16.6%	?
Cc1nc(C)c(-c2csc(NCc3ccccc3)n2)s1	i	-1.6%	i	?	20µM*
CC(=O)c1ccccc1Oc1ncnc(N)c1[N+](=O)[O-]	i	0.8%	i	-12.6%	0.4%
CCOC(=O)c1cnc2ccc(OCC)cc2c1N1CCN(c2ccccc2OC)CC1	i	8.4%	i	7.5%	35.5µM*
CCc1ccc(NC(=O)CSc2nc3c(c(=O)[nH]2)CN(Cc2ccc4c(c2)OCO4)CC3)cc1	i	/	i	/	1.0%
Cc1ccc(NC2CCCN(C(=O)c3ccc4[nH]ccc4c3)C2)cc1C (stereo not given)	i	5.5%	i	8.0%	-4.1%
CCN(CC)S(=O)(=O)c1ccc(Cl)c(NC(=O)COC(=O)C2CCCCC2)c1	11.2µM*	15.8%	i	7.1%	12.5%
CC(C)C(=O)N1CCN(c2ccc([N+](=O)[O-])c(NC(C)c3ccccc3)c2)CC1 (stereo not given)	i	-0.6%	?	?	20µM*
O=C(Nc1ccc(Cl)cc1)N1CCN(Cc2nc3ccccc3c(=O)[nH]2)CC1	/	/	i	/	/
SMILES	Abeta yeast res	aSyn rescue	FUS yeast rescue	Mito fusion yeast	TDP43 rescue
S=C(NCC1(c2ccccc2)CCCC1)Nc1ccccc1	5.01µM*	7.6%	i	-6.7%	?
O=C(CCCCCn1c(=S)[nH]c2ccccc2c1=O)NCc1ccc2c(c1)OCO2	i	0.7%	i	-2.0%	7.08µM*
O=S(=O)(c1cc(Br)ccc1Br)N1CCCCCC1	i	4.2%	i	-1.3%	7.94µM*
CC(C)N(Cc1nc(-c2ccccc2)no1)C(=O)CN(C)S(=O)(=O)c1ccccc1	i	13.3%	i	6.8%	12.6µM*
O=C(CSc1nnc(-c2ccccn2)o1)Nc1ccccc1	i	-9.2%	i	-0.3%	-4.9%
COc1ccc(-n2cnnc2SCc2cnc(-c3ccccc3)s2)cc1	i	0.1%	i	8.4%	20µM*
COc1ccc(Cl)cc1NC(=O)CN(C)C(=O)/C=C/c1ccco1	i	5.5%	i	/	28.2µM*
COc1ccc(CN(C)C(=O)CCl)cc1	i	-1.1%	i	4.1%	18.2%
Oc1ccccc1CNc1cccc2cccnc12	i	-25.2%	i	3.4%	14.1µM*
O=S(=O)(c1ccc2ccccc2c1)N1CCN(c2nc(-c3ccccc3)nc3ccccc23)CC1	/	0.4%	/	/	/
CC(C)Cc1nc(N2CCN(C(=O)c3ccccc3)CC2)c(C#N)c2c1CCC2	i	2.7%	?	6.2%	25.1µM*
Cc1cccc(Nc2nc(N3CCOCC3)nc(N3CCOCC3)n2)c1	i	0.8%	i	-15.1%	?
Cc1nc2ccc(S(=O)(=O)Nc3cccc(-c4nc5cccnc5s4)c3)cc2s1	i	?	?	15.8µM*	?
CCOc1ccccc1CNC(=O)c1cnc2sc(N3CCC(C)CC3)nn2c1=O	i	/	i	/	7.5%
CCOC(=O)Nc1ccc(C(=O)/C=C/c2ccccc2)cc1	i	1.5%	i	9.7%	14.1µM*
Cc1ccc(-c2nc3ccc(Br)cn3c2Cc2cccc(Cl)c2)cc1	i	11.9%	i	/	28.2µM*
O=C(NCC1CCOCC1)c1cccc2c(-c3cccnc3)coc12	i	0.6%	i	/	24.1%
Cc1cccc(OCCn2c(-c3ccco3)nc3ccccc32)c1	i	-7.6%	i	-5.6%	11.2µM*
CCOC(=O)c1cnc2c(OC)cccc2c1N1CCN(c2ccccc2F)CC1	i	/	i	/	11.2µM*
COc1ccc(N2CCCN(CC(=O)Nc3ccc(Cl)cc3)CC2)cc1	/	/	i	/	/
CC(=O)Nc1ccc(NC(=O)COC(=O)c2ccccc2OCc2cccc(Br)c2)cc1	/	14.2%	/	/	/
CC(=O)c1c(C)nc2ccccc2c1N	i	-8.7%	i	1.9%	-2.6%
CCOC(=O)[C@]12CCCC=C1N(Cc1cccc3ccccc13)C(=O)[C@H](CC(=O)N1CCCCC1)C2	i	10.9%	?	/	0.0%
COCCN1C(=O)/C(=C/c2cc3c(cc2Br)OCO3)NC1=S	i	-5.3%	i	2.7%	20µM*
Cc1ccc(O)c(C(=O)CC(=O)c2cccc(F)c2)c1	i	15.8µM*	i	22.8%	-49.1%
O=C(NC(=S)NCc1ccc(F)cc1)c1ccccc1	i	-4.6%	/	/	22.4µM*
